Beta2AR agonist: beta2AR agonists driving receptor internalization, primary screen, cell-based, FAP fluorogen, flow cytometry | Beta-2 adrenergic receptor (Homo sapiens), P07550 | Am2.2-beta2AR cells | response, % (concentration not given with the values) | hit rate 0.43% among 340,000;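 active = response above a set limit, near 3 SD of response in nonfluorescent compounds, cut at about 42% in these data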
Target sequence (P07550 whole entry, looked up): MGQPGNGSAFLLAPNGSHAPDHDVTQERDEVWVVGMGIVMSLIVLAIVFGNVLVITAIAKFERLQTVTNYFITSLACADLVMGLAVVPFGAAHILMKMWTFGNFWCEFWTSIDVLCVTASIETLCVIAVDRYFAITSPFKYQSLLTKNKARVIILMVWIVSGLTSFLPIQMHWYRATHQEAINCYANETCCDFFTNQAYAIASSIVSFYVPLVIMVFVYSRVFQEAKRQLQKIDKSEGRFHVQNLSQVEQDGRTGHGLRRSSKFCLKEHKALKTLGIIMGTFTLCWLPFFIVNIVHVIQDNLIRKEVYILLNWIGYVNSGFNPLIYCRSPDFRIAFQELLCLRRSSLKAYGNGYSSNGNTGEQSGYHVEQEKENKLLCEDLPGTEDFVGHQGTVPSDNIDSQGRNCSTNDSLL
A1 inh: caspase 3/7 activation in MEF A1-2A-BIM cells, primary screen, A1 inhibitor project, cell-based, luminescence, HTS. Caspase-Glo 3/7 luminescence, 3 h; percent of clofoctol response, vehicle zero. hit rate 0.066% among 330,000. AID 2462, 2010. caspase activation, % (no concentration beside the values);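 active = over half of replicate activation scores above 10%, or exactly half above 10 with the replicate mean above 10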
Dyrk1A ADPGlo: rat Dyrk1A kinase inhibitors, primary screen, biochemical, single point, plate reader; inhibition, % at 12.5 µM; hit rate 0.43% among 310,000; AID 504441, 2011; ADP-Glo luminescence, NFATc1 peptide; Dual specificity tyrosine-phosphorylation-regulated kinase 1A (Rattus norvegicus), Q63470; in the data active = inhibition above about 50%;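 also: plate controls were vehicle with enzyme for no effect and no enzyme for full effect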
dFosB act: activators of delta FosB homodimer, primary screen, biochemical, fluorescence polarization, TAMRA-CDK5 oligo, single point; Protein FosB (Mus musculus), P13346; purified delta FosB; percent of positive-control signal above neutral wells; activation, % at 25 µM; hit rate 0.99% among 340,000;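 active = mean activation above about 17%, with every replicate also reaching it, limit read from the data, passing the limit was not always enough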
Active calls of the source: *; i = inactive; . = no result given. Only some compounds are listed: those with a hit (about 1.6% of all), similar ones and a draw of the others.

SMILES	Beta2AR agonist	A1 inh	Dyrk1A ADPGlo	dFosB act
Cc1ccccc1CS(=O)(=O)c1nnc([C@H](CC(C)C)NC(=O)OC(C)(C)C)o1	64.3*	-0.6	1.9	0.2
COc1cc2c(cc1OC)CN(C(=O)C1CCCN1S(=O)(=O)c1ccc(F)cc1)CC2 (stereo not drawn)	5.6	1.0	-1.5	-10.1
CC(CC(=O)N1CCN(S(=O)(=O)c2ccc(Cl)cc2)CC1)n1cncn1 (stereo not drawn)	0.9	0.8	-3.6	4.7
CCn1c(=O)n(CC(=O)Nc2cc(OC)ccc2OC)c(=O)c2ccccc21	-11.4	0.1	-6.2	-6.5
O=C(Nc1ccc(N2CCCC2)cc1)c1cccc(-c2cc3ccccc3oc2=O)c1	57.3*	-0.4	-6.7	17.5*
O=C(CCN1C(=O)NC2(CCCC2)C1=O)Nc1ccc(-c2nc3ccccc3s2)cc1	40.5	.	3.4	-22.1
CCOc1ccc(S(=O)(=O)N2CCOCC2)cc1NC(=O)c1ccc(N2CCCC2=O)cc1	41.1	1.4	-7.5	-20.4
COc1ccc(CCNC(=O)CNC(=O)c2nn(-c3ccc(OC)c(OC)c3)c(=O)c3ccccc23)cc1OC	16.3	0.0	-0.9	-0.8
Cc1cc2oc(=O)cc(CN3CCN(C/C=C/c4ccccc4)CC3)c2cc1O	16.4	2.0	9.4	24.6*
CCS(=O)(=O)N1N=C(c2ccc(NS(C)(=O)=O)cc2)CC1c1ccccc1 (stereo not drawn)	2.3	0.0	6.9	46.3*
O=C(OCCN1CCOCC1)c1ccc(O)cc1	2.3	0.0	8.7	6.8
COc1ccc(NC(=O)CCCn2c(=O)c3sccc3n(Cc3cccc(C)c3)c2=O)cc1	-3.3	-0.4	-5.5	-6.6
O=C(NC1CCCC1)c1cccc2c1C(=O)c1ccc(/C=C/c3ccccc3)cc1S2(=O)=O	4.0	40.2*	-2.8	1.7
COc1cc2c(cc1OC)-c1cc(Nc3cccc(F)c3)nc(=O)n1CC2	-16.0	.	-2.2	-21.3
COc1ccc(Nc2nc(N)c([N+](=O)[O-])c(NCc3ccccc3)n2)cc1	2.5	-0.1	-0.1	29.0*
CCN(CC)CCNC(=S)Nc1ccc2nc(N3CCN(CC)CC3)cc(C)c2c1	17.3	1.1	1.8	18.4*
CC(OC(=O)c1cc(S(=O)(=O)N2CCOCC2)ccc1Br)C(=O)N1CCOCC1 (stereo not drawn)	0.9	-0.5	0.5	1.2
O=C(Cn1nc(Br)nc1Br)c1ccccc1	-5.7	0.1	0.2	6.9
Cc1csc(NC(=O)C(C)Oc2ccc(Cl)cc2C)n1 (stereo not drawn)	-4.4	0.0	.	-3.3
Cn1c(CCN2CCCCC2)nc2cc(NC(=O)COc3ccc(Cl)cc3)ccc21	3.8	0.4	-4.4	-1.4
CC(=O)C1CCC2C3CCC4=CC(=O)CCC4(C)C3(Br)C(=O)CC12C (stereo not drawn)	55.6*	.	.	-0.1
Cc1cc(=O)oc2ccc(OCC(=O)N(Cc3ccc(F)cc3)Cc3ccco3)cc12	60.9*	0.1	1.4	-7.3
Nc1cc(=O)[nH]c(SCC(=O)Nc2cc(S(=O)(=O)N3CCCCCC3)ccc2Cl)n1	3.1	-1.7	-0.6	36.5*
CC(C)c1cccc(-c2ccc3c(c2)S(=O)(=O)c2cccc(C(=O)NC4CCCC4)c2C3=O)c1	-0.7	7.3*	-9.3	-1.1
Cc1ccc(C)c(S(=O)(=O)N2CCCC2CNC(=O)C(=O)NC2CCCC2)c1 (stereo not drawn)	60.6*	-0.6	3.9	-4.5
SMILES	Beta2AR agonist	A1 inh	Dyrk1A ADPGlo	dFosB act
COc1cccc(NC(=O)CN(C)C(=O)C2=COCCO2)c1	-1.0	.	7.8	-6.6
CCn1c(=S)sc2c(=O)n(CC(=O)Nc3ccccc3OC)c(C)nc21	-7.1	0.9	.	-3.4
O=c1cc(CN2CCN(C/C=C/c3ccccc3)CC2)c2cc(O)c(-c3ccccc3)cc2o1	37.5	1.8	0.3	65.5*
COc1ccc(/C=N/Nc2cc(N3CCCC3)nc(N3CCCC3)n2)cc1	35.0	-0.1	14.8	22.6*
CCOc1ccc(/C=C2\SC(=S)N(N3C(=O)C4CC4C3=O)C2=O)cc1 (stereo not drawn)	84.0*	0.6	-5.1	-11.7
Cc1ccc(C(C)C)c(OCCCN(C)Cc2ccccc2)c1	6.2	0.1	-5.0	-10.2
O=C1N=c2ccccc2=C1c1c(O)[nH]c2c(C(F)(F)F)cccc12	-1.1	0.8	-2.4	-4.9
COC(=O)c1ccc2c(=O)n(Cc3ccc4c(c3)OCO4)c(=S)[nH]c2c1	-2.8	6.3*	-8.9	-0.6
Nc1nc(Nc2ccc(Cl)cc2)nc(NCc2ccco2)c1[N+](=O)[O-]	1.1	0.3	18.1	57.2*
CCOC(=O)N1CCC(NC(=S)Nc2ccc3nc(N4CCN(CC)CC4)cc(C)c3c2)CC1	50.2*	-0.6	-4.4	-4.1
Nc1nc(Nc2cccc(F)c2)nc(NCc2ccco2)c1[N+](=O)[O-]	26.9	-0.5	3.3	22.8*
O=C(/C=C/c1ccncc1)c1ccc(NC(=O)c2ccccc2F)cc1	51.0*	-1.4	2.2	4.9
Cc1ccc(/C=C/c2nc3ccccc3c(=O)[nH]2)cc1	-7.8	-8.1	1.6	9.8
CCc1ccc2nc(NC(=O)Cn3cnc4ccccc4c3=O)sc2c1	0.2	0.6	-2.7	154.4*
O=C(Nc1nnc(CSCc2ccc(F)cc2)s1)c1cccc([N+](=O)[O-])c1	-8.7	-0.4	52.6*	-11.2
O=C(CS(=O)c1ccc(C(F)(F)F)cc1[N+](=O)[O-])Oc1ccccc1 (stereo not drawn)	98.3*	9.2*	3.9	-3.0
CC(C)CN(CCNC(=O)CN1C(=O)COc2ccc(S(=O)(=O)N3CCC(C)CC3)cc21)CC(C)C	-2.6	0.8	-0.1	-8.3
Cc1ccc(Cl)cc1NC(=O)[C@@H]1CCC(=O)N1C1OC(=O)c2ccccc21 (stereo partly drawn)	-9.5	0.6	-4.9	-1.6
COc1ccc(Cl)cc1N(CC(=O)Nc1ccccc1C(=O)N1CCOCC1)S(C)(=O)=O	-2.0	-0.6	-6.0	-4.6
CC(C)n1c(O)c(N=NC(=O)c2ccccc2NS(=O)(=O)c2cccs2)c2ccccc21	-11.7	-0.6	0.0	29.6*
Nc1ccc2c(c1Cl)C(=O)c1ccc(N)c(Cl)c1C2=O	6.5	.	9.9	-10.6
CN1/C(=C/c2cc[n+](C)c3ccccc23)C=Cc2ccccc21	1.7	.	8.9	51.1*
Cc1ccc(C(=O)O/N=C(\N)Cc2cccs2)c(Cl)c1	-2.5	-2.9	4.4	0.2
Cn1ncc(Br)c1C(=O)N/N=C/c1cccc(OC2CSC2)c1	-26.2	0.2	-3.4	-6.7
O=C(CCSCCC(=O)NN=Cc1ccccc1O)NN=Cc1ccccc1O	-7.6	.	-1.3	35.6*
COc1ccc(OC)c(NC(=O)CC2Oc3ccccc3NC2=O)c1 (stereo not drawn)	2.2	-0.6	-2.3	-8.5
CCN1CCc2c(sc(NC(=O)Nc3ccc(Cl)c(Cl)c3)c2C(N)=O)C1	i	-0.9	-3.5	56.4*
CSC[C@@H]1NC(=S)N(c2ccc(C)cc2)C1=O	5.7	23.2*	-1.3	-0.6
COc1ccc(/C=C2\SC(N3CCCCC3)=NC2=O)cc1OC	-33.4	-0.5	-2.7	0.1
NC(=O)c1c(NC(=O)CN2CCCC2)sc2c1CCCC2	-15.9	0.1	8.0	2.2
